Compound activity (PubChem BioAssay)
aSyn UTR act – Activators working through SNCA 5'UTR binding (MLPCN) | alpha-synuclein 5'UTR reporter, activators screen | activity score, % (tested at 7.5 µM), hits read low | 300,000 tested, 7.1% active; in the data active means activity score below about -60%
Of the large screens only hits and unclear results are named; the others gave an inactive call. Not all results are given here.

C=CCc1cc(/C=C2/NC(=S)NC2=O)cc(OC)c1O	none
O=C(NNC(=S)Nc1ccccc1)c1ccccc1[N+](=O)[O-]	aSyn UTR act -77.4
O=C(NC(=S)Nc1ccc2ncccc2c1)c1ccccc1	aSyn UTR act -137.1
COC(=O)c1ccc(CN2C(=O)NC3(CCCCC3)C2=O)cc1	aSyn UTR act -124
C/C(=N/NC(=O)c1ccc(Cl)s1)c1ccc(NC(=O)COc2ccc(Cl)cc2)cc1	aSyn UTR act -77
Cc1cc(C)nc(N/N=C/c2ccccc2OCc2ccc(Cl)cc2)n1	aSyn UTR act -80
C(=C\c1nc(-c2ccncc2)no1)/c1ccccc1	aSyn UTR act -132
Cc1ccnc(NC(=O)c2ccc(Cl)c(S(=O)(=O)N3CCCC3)c2)c1	aSyn UTR act -132
Cc1ccccc1Nc1c(-c2ccc(N3CCOCC3)cc2)nc2cnccn12	aSyn UTR act -67
COC(=O)Nc1nc(-c2ccccc2)c(C(=O)c2ccccc2)s1	none
Cc1occc1C(=O)NNC(=O)c1ccccc1F	aSyn UTR act -82
Cc1ccc(C(=O)/C=C2\NCCNC2=O)cc1	aSyn UTR act -72
Cn1c2ccc(Br)cc2c2nnc(SCC(=O)O)nc21	none
O=C(CCN1C(=O)S/C(=C\C=C\c2ccccc2)C1=O)Nc1ccc(O)cc1	aSyn UTR act -204
Oc1ccccc1/C=N/N1CCCCC1	aSyn UTR act -76.9
COc1cc2c(cc1NC(=O)C(C)OC(=O)C1CC(=O)N(Cc3ccco3)C1)oc1ccccc12 (configuration not stated)	aSyn UTR act -127
O=C(Cc1ccc(Cl)cc1)Nc1ncc([N+](=O)[O-])s1	aSyn UTR act -131.1
O=C(Nc1cc2c(cc1Br)OCCO2)c1ccco1	aSyn UTR act -100.6
Cc1nc(NC(C)C)c2cnn(CCc3ccccc3)c2n1	aSyn UTR act -133
O=C(COc1cccc2cccnc12)Nc1nccs1	aSyn UTR act -85
C/C(=N\NC(=O)c1ccc(CN2CCOCC2)cc1)c1ccc(NC(=O)c2ccccc2)cc1	aSyn UTR act -77
O=C(NCCc1ccccc1)c1ccc2c(c1)OCCO2	none
Cc1cccc(N=c2oc3cc(O)ccc3cc2C(N)=O)c1	aSyn UTR act -77
O=C(c1nc2ccccc2[nH]1)c1ccccc1[N+](=O)[O-]	aSyn UTR act -73.7
CCc1cc2c(=O)n(-c3ccccc3)cnc2s1	aSyn UTR act -95.5
COC(=O)c1cnc(SCC(=O)c2ccccc2)n1C	aSyn UTR act -93.9
c1ccc2c(c1)oc1c(NCC3CCCO3)ncnc12 (configuration not stated)	aSyn UTR act -178
COc1nc(Nc2nc3ccccc3c(=O)[nH]2)nc2ccc(C)cc12	none
COc1cccc(NC(=O)NC2(C(F)(F)F)Oc3ccccc3O2)c1	aSyn UTR act -76.7
CC(C)(C)Nc1nc(-c2ccc3c(c2)CCN3C(=O)C2CC2)cs1	aSyn UTR act -80
COc1ccc(-c2csc(NC(=O)CC(C)C)n2)cc1	aSyn UTR act -127.7
Cc1ccc(-c2cc(C(=O)N3CCOCC3)no2)cc1	none
O=C(Nc1cccc(F)c1)Nc1cccc(Cl)c1	aSyn UTR act -84.3
COc1ccc(OC)c(NC(=O)c2ccc(-c3csc(C)n3)cc2)c1	aSyn UTR act -84
O=C(c1cnn2c1NC(c1ccco1)CC2C(F)(F)F)N1CCN(c2cccc(Cl)c2)CC1 (configuration not stated)	aSyn UTR act -71
O=C(Nc1cc2c(cc1Cl)OCCO2)c1ccco1	aSyn UTR act -162.7
c1ccc(Cn2nnc(-c3ccccc3)n2)cc1	aSyn UTR act -61.7
O=C(Nc1ccc2c(c1)CCC2)c1ccc(F)c(S(=O)(=O)N2CCOCC2)c1	aSyn UTR act -74
Cc1cccc(/C=N/NC(=O)c2ccc(Br)cc2)c1	aSyn UTR act -90.0
CCOc1ccc(NC(=O)c2ccc(NC(=O)COC(=O)Cc3ccc(OC)cc3)cc2)cc1	aSyn UTR act -93.3
O=C(Nc1ccc(F)cc1)Nc1ccc(Cl)cn1	aSyn UTR act -121
Cc1ccsc1C1Nc2ccccc2-c2nc3ccccc3n21 (configuration not stated)	aSyn UTR act -169.1
CCN1CCN(c2cc(C)c3cc(NC(=O)c4ccc(OC)c(OC)c4)ccc3n2)CC1	aSyn UTR act -72
O=C(Nc1ccc2c(c1)OCCO2)N1CCN(c2ccc(F)cc2)CC1	aSyn UTR act -87.9
CC(=O)c1cccc(NC(=O)N2CCCc3ccccc32)c1	aSyn UTR act -131
COc1ccccc1NC(=O)c1nc(S(=O)(=O)Cc2ccccc2)ncc1Cl	none
CC(C)CN1C(=O)c2ccc(NC(=O)c3cccs3)cc2C1=O	aSyn UTR act -129
CS(=O)(=O)c1ccc2nc(NC(=O)c3ccccc3Br)sc2c1	aSyn UTR act -104
O=C(N/N=C/c1ccc(Br)cc1)c1ccc(Br)o1	aSyn UTR act -206.9
CC(/C=N/NC(=O)CN1CCN(Cc2ccc(Cl)cc2)CC1)=C\c1ccco1	aSyn UTR act -87
CCCNC(=O)c1cc(Cl)c(NC(=O)C2=CSCCO2)cc1OC	aSyn UTR act -136
Cc1c(Cl)cccc1NC(=O)c1cc(-c2ccco2)on1	aSyn UTR act -108
CC(C)=NNc1nc(-c2ccccc2)cs1	aSyn UTR act -182
CCCC(=O)Nc1nnc(/C=C/c2ccc(OC)cc2)s1	aSyn UTR act -107
O=C(COc1ccc(Cl)cc1Cl)NC(=O)N1CCCCC1	aSyn UTR act -121
O=C(Nc1cccc2ncccc12)c1ccc(-c2ccc(Br)cc2)o1	aSyn UTR act -79.2
Oc1ccc(/C=N/N2CCCCC2)c(O)c1	aSyn UTR act -92.9
COc1ccc(C(=O)CN2C(=O)c3ccccc3S2(=O)=O)cc1	none
COc1ccc(-n2c(=S)[nH]c3cc(C(=O)Nc4ccc(C)c(F)c4)ccc3c2=O)c(OC)c1	aSyn UTR act -73
COc1ccc2oc(C(=O)NC(C)(C)C)c(C)c2c1	aSyn UTR act -138
C=CC[n+]1c(/C=C2\C=Cc3cc(C)ccc3N2CC)ccc2ccccc21	none
COc1ccc(NC(=O)Nc2ccc([N+](=O)[O-])cc2)cn1	aSyn UTR act -102.1
Clc1cccc(OCc2nnc(-c3ccccc3Br)o2)c1	aSyn UTR act -68
Cc1nc(Nc2ccccc2)sc1C(=O)c1ccccc1	aSyn UTR act -68
COc1ccc(C(=O)Nc2cc3c(oc2=O)CCCC3=O)cc1	aSyn UTR act -69
CCOC(=O)c1ccc(NC(=O)C2C3CCC(C3)C2C(=O)O)cc1 (configuration not stated)	aSyn UTR act -62
CC(C)(C)NC(=S)NNC(=O)c1ccc2ncccc2c1	aSyn UTR act -133.8
CC(C)=C1C2C=CC1C1C(=O)N(c3ccc4c(c3)OCO4)C(=O)C21 (configuration not stated)	aSyn UTR act -86
CCCC(=O)Nc1nc(-c2ccc(OC)cc2)cs1	aSyn UTR act -123
Cc1cc(C)cc(NC(=O)Nc2ccc(-n3ccc(C(F)(F)F)n3)cc2)c1	aSyn UTR act -77
Cc1c(C(=O)O)cccc1-c1ccc(/C=N/Nc2ccc(Br)cc2)o1	aSyn UTR act -145
N#C/C(=C\c1ccc(Cl)cc1)c1nc2ncccc2[nH]1	aSyn UTR act -94
CC(C)(C)c1cc(NC(=O)c2cccc([N+](=O)[O-])c2)no1	aSyn UTR act -111
CC(=O)Nc1ccc(Nc2nc(-c3c(C)nc4ccccn34)cs2)cc1	none
O=C(CSCc1ccccc1Cl)N1CCN(c2ccccn2)CC1	aSyn UTR act -82
Cc1cc(C)c2c3c(sc2n1)C1(CCSCC1)C(C#N)=C(N)O3	aSyn UTR act -90
COc1ccc(COc2ccc3c(C)cc(=O)oc3c2)cc1	aSyn UTR act -131
Nc1ccc(C(=O)OCc2nc3c(ccc4ccccc43)[nH]2)cc1	aSyn UTR act -116
